# The list is not random: actives were taken first. Their share in the collection is about 2.8%.
# B2AR ag: agonists of human beta-2 adrenergic receptor inducing internalization; P07550; Am2.2-beta2AR cells, FAP receptor internalization, flow cytometry; response, % (test concentration not listed); 340,000 tested, 0.43% active; AID 504454;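 active = response above a set limit, near 3 SD of response in nonfluorescent compounds, cut at about 42% in these data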
# Target sequence (P07550 whole entry, looked up): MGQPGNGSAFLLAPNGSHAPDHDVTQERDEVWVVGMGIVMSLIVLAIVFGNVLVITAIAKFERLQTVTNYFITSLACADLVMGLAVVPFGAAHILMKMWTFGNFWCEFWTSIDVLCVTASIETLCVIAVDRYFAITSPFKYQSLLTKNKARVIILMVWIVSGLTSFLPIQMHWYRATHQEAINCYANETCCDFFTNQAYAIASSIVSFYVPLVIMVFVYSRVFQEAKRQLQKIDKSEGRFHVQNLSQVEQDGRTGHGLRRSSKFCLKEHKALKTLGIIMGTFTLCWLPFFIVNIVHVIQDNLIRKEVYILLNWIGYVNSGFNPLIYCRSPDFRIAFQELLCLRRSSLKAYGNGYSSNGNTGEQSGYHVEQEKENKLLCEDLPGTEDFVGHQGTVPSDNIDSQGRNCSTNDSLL
# CF NFkB block: cystic fibrosis NF-kB activation inhibition. KKLEB NF-kB-GFP reporter, PAF-induced, GFP fluorescence overnight. inhibition, % at 5 µM. 360,000 tested, 0.86% active;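 active = at least 50% inhibition at 5 µM, scaled per plate between neutral and stimulator controls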;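 note: PAF is a Pseudomonas aeruginosa culture filtrate used as stimulus; plate controls were PAF-stimulated DMSO wells for no effect and unstimulated DMSO wells for full effect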
# KKLEB tox: reduces viability of KKLEB cystic fibrosis airway cells | 360,000 tested, 0.36% active | activity change (cytotoxicity), % at 5 µM | KKLEB CF airway cells viability, ATPlite luminescence, overnight; stronger effect = lower value; cells stimulated with P. aeruginosa culture filtrate;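 active = corrected activity change at or below -50% at 5 µM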
# HIF-2a block: blocks HIF-2a reporter activity; inhibition, % at 18.8 µM; 360,000 tested, 0.72% active; 786-0 RCC cells HIF-2a reporter, luciferase luminescence, overnight;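 active = inhibition of the luminescence signal of 40% or more relative to plate controls, in a single-dose primary screen at 18.75 µM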
# Peg3 prom inh: inhibitors of Peg3 promoter; 360,000 tested, 1.7% active; inhibition, % at 20 µM; HeLa PEG-Prom luciferase reporter, luminescence, overnight; AID 588405;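 active = inhibition of at least 50% at 20 µM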
# TRPM1 prom inh: inhibitors of MITF-driven TRPM1 promoter in melanoma cells; SK-MEL-5 TRPM1 promoter luciferase, 24 h; inhibition, % at 12.5 µM; 330,000 tested, 0.83% active; AID 488899;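 active = mean inhibition across replicates of 60% or more, whatever share of single replicates reaches that level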
# Mdm2 MdmX conf: Mdm2/MdmX (human) interaction inhibition, confirmed; shares compounds with HIF-2a block; SaOS-2 split-luciferase Mdm2/MdmX complementation, luminescence; inhibition, % at 8 µM; 740 tested, 99% active;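 active = mean inhibition of the luminescence signal across two replicates at or above 26 percent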
# HIF-2a conf: HIF-2a inhibition, single concentration confirmation; shares compounds with HIF-2a block; 786-0 RCC cells, HIF-2a luciferase reporter luminescence, overnight; inhibition, % at 18.8 µM; 1,800 tested, 56% active; AID 651580;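 active = mean inhibition across four replicates of at least 40 percent at the single tested concentration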
# HIF-1a counter: HIF-1a inhibition counter-screen for HIF-2a hits; shares compounds with HIF-2a block; AID 651589; MiaPaCa-2 HIF-1a luciferase reporter, desferoxamine, overnight; inhibition, % at 18.8 µM; 1,800 tested, 72% active;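 active = mean inhibition of the reporter signal across four replicates at the single tested dose of 50% or more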
# * marks the source's active call; other numbers are inactive results; · = no result given.
SMILES,B2AR ag,CF NFkB block,KKLEB tox,HIF-2a block,Peg3 prom inh,TRPM1 prom inh,HIF-2a conf,HIF-1a counter,others
Nc1ccc(-c2ncc(-c3ccccc3)o2)cc1,1,-38,0,78*,-75,58,92*,62*,
O=C(O)Cn1cc(/C=C/[N+](=O)[O-])c2ccccc21,3,5,11,13,4,3,·,·,
O=C1NC[C@H](CCCCN2CCN(CC3CCCCC3)C(=O)C2=O)N(CCC2CCCCC2)C1=O,·,·,·,7,·,·,·,·,
Cc1ccc(C(C)C)c(OCC(=O)Nc2ccc3c(c2)nc(CCN2CCCCC2)n3C)c1,24,20,-16,23,105*,95*,·,·,Mdm2 MdmX conf=101*
COc1cc(C(C[N+](=O)[O-])c2c(-c3ccccc3)cc3ccccn23)cc(OC)c1OC (stereo not drawn),13,-9,10,43*,9,12,-38,68*,
CCc1ccccc1C1C(=O)c2ccccc2C1=O,-3,-12,0,6,3,-9,·,·,
CCN(CC)c1ccc(NC(=O)CCCCC(=O)Nc2ccc(N(CC)CC)cc2)cc1,3,-4,-6,65*,12,29,66*,49,
Oc1cc(-c2ccc(N3CCCCC3)nc2)cc2cccnc12,10,-10,-2,-83,-123,-12,·,·,Mdm2 MdmX conf=99*
CCN1C(N(C)CCc2cccs2)=N[C@@H](c2ccccc2)C(C(=O)OC)=C1C,2,-24,-12,7,-5,11,·,·,
N=c1c2c(-c3ccccc3)c(-c3ccccc3)n(Cc3ccco3)c2ncn1CCCN1CCOCC1,17,22,0,7,99*,3,·,·,Mdm2 MdmX conf=102*
COC(=O)COc1ccc(/C=N/NC(=O)c2ccc(N(Cc3ccccc3)S(C)(=O)=O)cc2)cc1,31,-4,-10,64*,4,6,19,-3,
CC(C)C(C(=O)O)N1C(=O)C2C3CCC(C3)C2C1=O (stereo not drawn),·,13,-6,7,-2,·,·,·,
O=C(COC(=O)/C=C/c1ccccc1Cl)NC(=O)NC1CCCC1,-4,-19,11,0,-6,3,·,·,
COC(=O)c1ccc2c(c1)C(C)(C)C(/C=C/c1ccc(OC)c(OC)c1OC)=[N+]2C,57*,-15,-8,95*,107*,101*,88*,107*,Mdm2 MdmX conf=103*
Cc1ccc(S(=O)(=O)N(C)C[C@@H]2OCc3cnnn3CCCC(=O)N([C@@H](C)CO)C[C@@H]2C)cc1,·,-19,3,3,-4,·,·,·,
OC(CC(O)c1ccccc1)c1ccccc1 (stereo not drawn),3,4,1,4,-8,0,·,·,
CC1=C(CO)C(=O)OC([C@@H](C)C2CC[C@H]3C4C[C@H]5O[C@]56[C@@H](O)C=CC(=O)[C@]6(C)C4CC[C@]23C)C1 (stereo partly drawn),22,85*,-3,94*,109*,106*,97*,107*,
COc1ccc(C2=NN(CCC(=O)NC3CCCCC3C)C(=O)CC2)cc1 (stereo not drawn),·,9,4,18,-3,·,·,·,
O=[N+]([O-])c1ccc(Sc2ccncn2)c([N+](=O)[O-])c1,·,90*,-55*,70*,97*,·,61*,104*,
C=C1C(=O)O[C@@H]2C[C@@H](C)[C@@H]3C=CC(=O)[C@@]3(C)[C@@H](OC(C)=O)[C@H]12,·,·,·,·,·,·,·,·,Mdm2 MdmX conf=102*
CCOC(=O)C(CCCOc1ccc(C(C)CC)cc1)C(=O)OCC (stereo not drawn),-11,-6,6,70*,-2,-2,73*,69*,
O=C(/C=C/c1ccccc1)/C=C/c1ccccc1,16,-80,-17,94*,110*,79*,4,103*,
